The structures appear in SMILES notation. Values joined by “and” are separate entries in the source; they are usually repeats but may differ in a detail not shown here. Equal values may be shown once. Results filed as inconclusive are left out. Active and inactive are the calls of the source. Calls follow the shape of the dose curve; as a rule, active = well fitted curve in the direction sought with a large enough effect; inconclusive = small, poorly fitted or top-dose-only effect, or another doubt; inactive = no such curve, though single readings can be large; an effect the other way counts as inactive or inconclusive.

Experiment [1] in a line: qHTS of pediatric cancer cell lines to identify multiple opportunities for drug repurposing: Confirmatory screen for Rh41 cells (AID 1347123).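 Also: 48 h compound exposure; nearly all actives have a fitted effect of over 60% in size.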 Also: potency is read from the fitted curve at half-maximal effect. An outline of the steps: (§1)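 Viability after 48 h compound treatment at 37C, 500-1,000 cells/well, read as ATP luminescence with CellTiter-Glo. Primary screens used 11-point (MIPE, 0.78 nM-46 µM) or 8-point (NPC, 0.59 nM-46 µM) final concentrations; follow-up screens used 11-point dilutions.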
Background: Quantitative high-throughput screening tests each substance at several concentrations.

Experiment [2] in a line: qHTS of pediatric cancer cell lines to identify multiple opportunities for drug repurposing: Confirmatory screen for RD cells (AID 1347124).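 Also: cells exposed to compound for 48 h before viability readout; nearly all actives have a fitted effect of over 65% in size.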 Also: potency is read from the fitted curve at half-maximal effect. Summed up:
as §1

Experiment [3] in a line: qHTS of pediatric cancer cell lines to identify multiple opportunities for drug repurposing: Confirmatory screen for Rh18 cells (AID 1347125). Also: nearly all actives have a fitted effect of over 55% in size. Also: potency is read from the fitted curve at half-maximal effect. Summed up: as §1
Experiment [4] in a line: qHTS of pediatric cancer cell lines to identify multiple opportunities for drug repurposing: Confirmatory screen for Rh30 cells (AID 1347126). Also: nearly all actives have a fitted effect of over 55% in size. Also: potency is read from the fitted curve at half-maximal effect. Summed up:
as §1

The nature of experiment [5]: qHTS of pediatric cancer cell lines to identify multiple opportunities for drug repurposing: Confirmatory screen for Saos-2 cells (AID 1347127). Also: nearly all actives have a fitted effect of over 60% in size. Also: potency is read from the fitted curve at half-maximal effect. Summed up: as §1
The nature of experiment [6]: qHTS of pediatric cancer cell lines to identify multiple opportunities for drug repurposing: Confirmatory screen for OHS-50 cells (AID 1347128).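 Also: compound exposure lasted 48 h at 37 degrees C; nearly all actives have a fitted effect of over 55% in size.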 Also: potency is read from the fitted curve at half-maximal effect. Summed up:
as §1

The nature of experiment [7]: qHTS of pediatric cancer cell lines to identify multiple opportunities for drug repurposing: Confirmatory screen for SK-N-SH cells (AID 1347129).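 Also: cells exposed to compound for 48 h before viability read; nearly all actives have a fitted effect of over 60% in size.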 Also: potency is read from the fitted curve at half-maximal effect. An outline of the steps: as §1
The subject of experiment [8] is Zika virus NS2B-NS3 protease (unlinked). Description: Optimization of GU AMC qHTS for Zika virus inhibitors: Unlinked NS2B-NS3 protease assay (AID 1347151). Also: nearly all actives have a fitted effect of over 80% in size. Also: potency is read from the fitted curve at half-maximal effect. Summed up: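 Noncovalent NS2B hydrophilic domain–NS3 protease complex (25 nM final) in 10 mM Tris-HCl pH 8.0, 0.01% Tween 20; AMC substrate, room temperature 15 min (~20% conversion); fluorescence change normalized, 4-parameter Hill fit.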

The subject of experiment [9] is Zika virus NS2B-NS3 protease. Description: Primary screen GU AMC qHTS for Zika virus inhibitors (AID 1347154). Also: nearly all actives have a fitted effect of over 70% in size. An outline of the steps:
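Unlinked Zika NS2B hydrophilic domain–NS3 protease complex at 25 nM in 10 mM Tris-HCl pH 8.0, 0.01% Tween 20, with an AMC peptide substrate. Fluorescence change (340/450 nm) over 15 min at room temperature, normalized to controls, fitted to 4-parameter Hill.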

For experiment [10], the system named is Zika virus NS2B-NS3 protease (unlinked complex). Description: Primary screen GU Rhodamine qHTS for Zika virus inhibitors: Unlinked NS2B-NS3 protease assay (AID 1347159). Also: nearly all actives have a fitted effect of over 60% in size. Also: potency is read from the fitted curve at half-maximal effect. An outline of the steps:
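In dose–response format, inhibition of unlinked protease (25 nM) was measured with 1.5 microM bis-peptide Rhodamine110 substrate. Aprotinin served as the intraplate control.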

Experiment [11] has as its target N-terminal Xaa-Pro-Lys N-methyltransferase 1 (Homo sapiens) (UniProt Q9BV86). Nature of the experiment: qHTS Assay for Inhibitors of N-terminal methyltransferase 1 (NTMT1): LOPAC validation of the NTMT1 SAHH-coupled ThioGlo3 Assay (AID 1347143).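 Also: SAH from peptide methylation measured as thiol fluorescence via SAHH coupling and ThioGlo3; nearly all actives have a fitted effect of over 70% in size.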 Also: potency is read from the fitted curve at half-maximal effect. An outline of the steps: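 Steps: dispense 125nM NTMT1; pin-transfer test compounds at several concentrations, with 1uM RCC1-6 peptide as control; incubate 1 min; start with reagent holding 100uM SAM, 10uM SAHH, 15uM ThioGlo3; read at 0 and 30 min.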

Experiment [12] is described as follows: ZIKV-mCherry secondary qHTS for Zika virus inhibitors (AID 1347158). Also: top concentration of the series differs between compounds. An outline of the steps: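 This orthogonal imaging screen measured ZIKV-mCherry infection of Vero cells exposed to compound, MOI 1, 48-72 h. Percent infection came from segmented nuclei scored mCherry-positive above 3 SD of negative controls.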
Experiment [13] relates to Zika virus NS2B-NS3 protease (linked). Description: 384 well plate NINDS AMC confirmatory qHTS for Zika virus inhibitors (AID 1347163). Also: potency is read from the fitted curve at half-maximal effect; nearly all actives have a fitted effect of over 50% in size. Summed up: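 Enzyme (5, 30 or 60 nM final) first met test compounds for ~15 min. The AMC-tagged peptide Ac-VKTGKR-AMC followed at 30 microM. Fluorescence was then recorded at 25 min and scaled against no-enzyme and no-inhibitor wells.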

Experiment [14] relates to Zika virus NS2B-NS3 protease (linked construct). Nature of the experiment: Primary screen NINDS Rhodamine qHTS for Zika virus inhibitors (AID 1347160). Also: nearly all actives have a fitted effect of over 55% in size. The following applies: outcome: dose series up to 57.1 µM unless noted. An outline of the steps:
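Each compound, titrated, sat 15 min with 25 nM linked protease before 1.5 microM Rhodamine110 substrate went in. Fluorescence gain over the next 15 min, in pH 8.0 Tris with Tween 20, gave Hill-fitted curves.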

N-terminal Xaa-Pro-Lys N-methyltransferase 1 (Homo sapiens), sequence (Q9BV86 whole entry, looked up): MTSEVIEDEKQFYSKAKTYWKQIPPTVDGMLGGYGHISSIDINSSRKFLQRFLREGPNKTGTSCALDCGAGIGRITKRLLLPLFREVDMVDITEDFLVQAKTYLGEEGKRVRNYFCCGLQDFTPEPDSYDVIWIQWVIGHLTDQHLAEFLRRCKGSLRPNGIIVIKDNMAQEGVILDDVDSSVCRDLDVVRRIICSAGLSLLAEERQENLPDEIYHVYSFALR

As to `CC[C@@]1(O)C(=O)OCc2c1cc1n(c2=O)Cc2cc3c(CN(C)C)c(O)ccc3nc2-1`, the Potency in experiment [1] was 3.69 µM (active); in experiment [2], 5.85 µM (active); in [3] it was 5.22 µM (active); in [4] it was 2.93 µM (active); in experiment [5], 0.208 µM (active); in [6], 0.329 µM (active). Also, the results for the Potency in [7] and in experiment [10] were 6.62 µM (active) and 20 µM (active), respectively. Further, the Potency result in experiment [8] and in experiment [9] was “inactive” in each case.

With `CC(C)NCC(O)c1ccc(O)c(O)c1` (stereo not drawn), the Potency result in experiment [2], in experiment [7], in experiment [8] and in [9] was “inactive” each time.

As to `Clc1ccc(C(c2ccccc2Cl)C(Cl)Cl)cc1` (stereo not drawn), the Potency result in experiment [2], in [3], in [4], in experiment [5], in experiment [6] and in experiment [7] was “inactive” each time. Moreover, in experiment [9], the Potency entry was “inactive”.

As to `CN1CCN(CCCN2c3ccccc3Sc3ccc(Cl)cc32)CC1`, the Potency in experiment [1] is 11.7 µM (active); in experiment [2], 18.5 µM (active); in [4] it was 18.5 µM (active); in [7] it was 20.9 µM (active). Also, the Potency result in [8] and in [9] was “inactive” throughout.

Consider `Nc1nc2c(ncn2COC(CO)CO)c(=O)[nH]1`, for which the Potency entry in [11], in experiment [8] and in experiment [9] was “inactive” in each case.

For the compound `NC(=O)NO`, the Potency result in experiment [1], in experiment [2], in experiment [3], in experiment [5], in experiment [6] and in experiment [11] was “inactive” each time. For the same compound, the Potency result in experiment [8] and in experiment [9] was “inactive” in each case.

Regarding `CC(=O)OCC(CCn1cnc2cnc(N)nc21)COC(C)=O`, the Potency was 56.2 µM (active) in [11] and 26.7 µM (active) in experiment [8].

As to `CN(C)CCCN1c2ccccc2CCc2ccc(Cl)cc21`, the Potency in experiment [1] was 10.4 µM (active). Further, the Potency result in experiment [8] and in experiment [9] was “inactive” each time.

Turning to `O=C(c1ccc(OCCN2CCCCC2)cc1)c1c(-c2ccc(O)cc2)sc2cc(O)ccc12`, the Potency in experiment [1] is 20.8 µM (active); in experiment [4], 3.69 µM (active). In addition, the Potency result in experiment [3], in experiment [8] and in [9] was “inactive” throughout.

Take `CC(C)C(=O)Nc1ccc([N+](=O)[O-])c(C(F)(F)F)c1`: the Potency result in experiment [5], in experiment [7], in experiment [8] and in [9] was “inactive” each time.

`Cn1ccc2cc3c(cc21)CCN3C(=O)Nc1cccnc1`: the result in [12] was inactive. Also, in experiment [13], the Potency was 31.6 µM (active) and 178 µM (active).

As for `O=c1c(O)c(-c2ccc(O)c(O)c2)oc2cc(O)cc(O)c12`, the result in experiment [12] was inactive.

As to `C[C@H]1c2cccc(O)c2C(O)=C2C(=O)[C@]3(O)C(O)=C(C(N)=O)C(=O)[C@@H](N(C)C)[C@@H]3[C@@H](O)[C@@H]21`, the Potency in [13] is 63.1 µM (active).

As for `NC(=O)OCC(COC(N)=O)c1ccccc1`, the Potency entry in experiment [8] and in experiment [9] was “inactive” in each case.

On to `CC1(C)O[C@H]2CC(=O)OC[C@]23[C@H]2CC[C@@]4(C)[C@H](c5ccoc5)OC(=O)[C@H]5O[C@]54[C@]2(C)C(=O)C[C@@H]13`, for which the Potency entry in experiment [9] and in experiment [10] was “inactive” in each case. Also, the outcome in experiment [14] is “inactive [at 33.1 µM]”.

As to `O=C1N(c2ccccc2)c2ccccc2C1(Cc1ccncc1)Cc1ccncc1`, the Potency result in experiment [8] and in experiment [9] was “inactive” each time.

Source of the values: PubChem BioAssay (NCATS).
